Experimental data as given in PubChem BioAssay.
Records with an inconclusive call do not appear. Calls of active or inactive are those of the source.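 Rule for the calls, unless noted: active = compounds whose cell count with miR-34 switched on is under 0.7 times the count with it off; inactive = the rest.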

Legend:
[1] = viability loss with induced miR-34 in A549 – imaging, A549 dox-inducible miR-34, nuclei and caspase counts, primary screen (AID 1347080); settings: A549 miR-34 inducible, Hoechst nuclei count, 48 h
[2] = viability loss in pontine glioma line – cell-based, SU-DIPG-XIII, MIPE5.0, CellTiter-Glo, qHTS, dose response (AID 1347064; cut-off not given, nearly all actives have AC50 up to about 23 µM); settings: CellTiter-Glo ATP luminescence
[3] = viability loss in pontine glioma line – cell-based, SU-DIPG-XXV, MIPE5.0, CellTiter-Glo, qHTS, dose response (AID 1347065; cut-off not given, nearly all actives have AC50 up to about 26 µM;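 note: cells exposed to compound for 48 hours before ATP readout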); settings: CellTiter-Glo ATP luminescence
[4] = JHH-DIPG-1 glioma cell viability, MIPE5.0 library, CellTiter-Glo luminescence, qHTS (AID 1347067; cut-off not given, nearly all actives have AC50 up to about 26 µM;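 note: cells exposed to compound for 48 hours before readout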); settings: JHH-DIPG-1 glioma viability, CellTiter-Glo ATP luminescence
[5] = P. berghei load reduction in hepatocytes – cell-based, HepG2, luciferase luminescence, HepG2 viability, primary screen (AID 624349; in the data active = parasite load remaining mostly below about 12%, no sharp cut-off; inactive = mostly above about 10%;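 note: 100% = mean of DMSO negative control wells on the same plate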); settings: P. berghei liver stage in HepG2, luciferase luminescence, concentration not given here; parasite load remaining: stronger effect = lower value; viability: measured here: HepG2 viability without parasites
[6] = viability loss in pontine glioma line – cell-based, SU-DIPG-IV, MIPE4.0, CellTiter-Glo, qHTS, dose response (AID 1347063; cut-off not given, nearly all actives have AC50 up to about 30 µM;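 note: compound exposure lasted 48 hours before the viability readout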); settings: CellTiter-Glo ATP luminescence
[7] = growth inhibition of DIPG cells – cell-based, MIPE4.0 library, CellTiter-Glo luminescence, qHTS (AID 1347066; cut-off not given, nearly all actives have AC50 up to about 30 µM;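 note: cells exposed to compound for 48 hours before readout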); settings: SU-DIPG-VI viability, CellTiter-Glo ATP luminescence
[8] = stronger effect = lower value, cell number ratio, induced over uninduced
[9] = measured here: relative caspase fold change +Dox/-Dox
[10] = measured here: total cells with miR-34 induction, stronger effect = lower value
[11] = measured here: total cells without miR-34 induction

## C=C1[C@@H](O)[C@@H]2O[C@@]3(CCC2O[C@@H]1[C@@H](O)C[C@H](C)C1O[C@@]2(CCCCO2)CC[C@H]1C)CC[C@H](/C=C/[C@@H](C)[C@@H]1CC(C)=C[C@@]2(O[C@H](C[C@@](C)(O)C(=O)O)CC[C@H]2O)O1)O3 (stereo not given in full)
[1]; [8]
  fold change: 0.897 (inactive)
[1]; [9]
  fold change: 0.814
[1]; [10]
  cell count: 423
[1]; [11]
  cell count: 472

## C[C@@H](C1CC[C@@]2(O)C3=CC(=O)[C@@H]4C[C@@H](O)[C@@H](O)C[C@]4(C)[C@H]3CC[C@]12C)[C@H](O)CCC(C)(C)O (stereo not given in full)
[2]
  outcome: inactive
[3]
  outcome: inactive
[4]
  outcome: inactive

## CC1OC(O[C@H]2C[C@@H](O)[C@]3(CO)[C@H]4[C@H](O)C[C@]5(C)[C@@H](C6=CC(=O)OC6)CC[C@]5(O)[C@@H]4CC[C@]3(O)C2)C(O)C(O)C1O (stereo not given in full)
[1]; stronger effect = lower value
  fold change: 0.802 (inactive)
[1]; [9]
  fold change: 1.17
[1]; [10]
  cell count: 286
[1]; [11]
  cell count: 356

## c1cc2ccc(N3CCNCC3)cc2cn1
[1]; [8]
  fold change: 0.985 (inactive)
[1]; [9]
  fold change: 0.763
[1]; [10]
  cell count: 5520
[1]; [11]
  cell count: 5610

## O=c1[nH]c2ccccc2n1C1CCN(Cc2ccc(-c3[nH]c4cc5ncnc5cc4nc3-c3ccccc3)cc2)CC1
[5]
  parasite load remaining: 45.5% (inactive)
  viability: 115%
[6]
  AC50: 16.6 µM (active)
[3]
  AC50: 23.5 µM (active)
[7]
  AC50: 14.8 µM (active)

## c1cc(N2CCNCC2)c2cc[nH]c2c1
[1]; [8]
  fold change: 0.865 (inactive)
[1]; [9]
  fold change: 1.51
[1]; [10]
  cell count: 4820
[1]; [11]
  cell count: 5570

## CCCC[C@@H](C)[C@@H](OC(=O)C[C@@H](CC(=O)O)C(=O)O)[C@H](C[C@@H](C)C[C@H](O)CCCC[C@@H](O)C[C@H](O)[C@H](C)N)OC(=O)C[C@H](CC(=O)O)C(=O)O
[1]; stronger effect = lower value
  fold change: 0.911 (inactive)
[1]; [9]
  fold change: 1.82
[1]; [10]
  cell count: 5520
[1]; [11]
  cell count: 6060

## C[N+]1(C)[C@@H]2CC(OC(=O)C(CO)c3ccccc3)C[C@H]1[C@@H]1O[C@@H]12 (stereo not given in full)
[1]; stronger effect = lower value
  fold change: 0.929 (inactive)
[1]; [9]
  fold change: 1.43
[1]; [10]
  cell count: 8500
[1]; [11]
  cell count: 9160

## CCCCC/C=C\C/C=C\C/C=C\C/C=C\CCCCOC(CO)CO
[1]; [8]
  fold change: 0.983 (inactive)
[1]; [9]
  fold change: 0.95
[1]; [10]
  cell count: 5720
[1]; [11]
  cell count: 5810

## COc1cc(CNC(=O)CCCCCCC(C)C)c(I)cc1O
[1]; [8]
  fold change: 1.02 (inactive)
[1]; [9]
  fold change: 0.817
[1]; [10]
  cell count: 5730
[1]; [11]
  cell count: 5600

## OOCCC/C=C/c1ccccc1
[1]; [8]
  fold change: 0.959 (inactive)
[1]; [9]
  fold change: 0.789
[1]; [10]
  cell count: 5730
[1]; [11]
  cell count: 5970

## c1cc2ccsc2c(N2CCNCC2)n1
[1]; [8]
  fold change: 0.937 (inactive)
[1]; [9]
  fold change: 0.656
[1]; [10]
  cell count: 5170
[1]; [11]
  cell count: 5520

## CCCCC/C=C\C/C=C\C/C=C\C/C=C\CCCC(=O)N(C)C
[1]; [8]
  fold change: 0.925 (inactive)
[1]; [9]
  fold change: 1.14
[1]; [10]
  cell count: 5340
[1]; [11]
  cell count: 5780

## CCCCC/C=C\C/C=C\C/C=C\C/C=C\CCCC(=O)NCCOP(=O)(O)O
[1]; [8]
  fold change: 0.994 (inactive)
[1]; [9]
  fold change: 0.95
[1]; [10]
  cell count: 5850
[1]; [11]
  cell count: 5880

## CC[C@@]1(O)C(=O)OCc2c1cc1n(c2=O)-c2cc3ccccc3nc2C1
[1]; stronger effect = lower value
  fold change: 1.01 (inactive)
[1]; [9]
  fold change: 0.79
[1]; [10]
  cell count: 1320
[1]; [11]
  cell count: 1300
